# This is one part of a sample in which hits are shown more often than they occur.
# HIV RNase H inh: HIV-1 RT RNase H inhibitors, primary screen, biochemical, fluorescence. Gag-Pol polyprotein (Human immunodeficiency virus type 1 group M subtype B (isolate …. RT-RNase H RNA/DNA duplex cleavage. inhibition, % at 10 µM. 1.9% of 65,000 active. AID 565, 2006; in the data active means inhibition above about 50%
# RmlCD inh mix: RmlC and RmlD coupled enzyme inhibitors, primary screen, biochemical, 384-well, compound mixtures, retest | RmlC/RmlD coupled enzyme inhibition, 384-well mixture HTS | inhibition, % at 5.5 µM | 0.39% of 110,000 active | AID 1532, 2009; in the data active means inhibition above about 30%, passing the limit was not always enough; inconclusive means no clear call, values can overlap the other calls
# RmlCD fluor art: counter-screen for RmlC/RmlD inhibitors: fluorescence artifact, dose response, artefact control, biochemical; RmlC/RmlD assay fluorescence artifact counter-screen; 96% of 360 active; shares compounds with RmlCD inh mix; AID 1696, 2009; calls only; call rule not given here;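 further: compound alone with no enzyme and no substrates present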
# * marks the source's active call; other numbers are inactive results; i = inactive; u = inconclusive; x = no result shown; + = active, no number.
SMILES,HIV RNase H inh,RmlCD inh mix,RmlCD fluor art
C=CCn1c(CCNC(=O)c2ccccc2F)nnc1SCC(=O)Nc1nc2ccccc2s1,x,-6.5,x
BrC(=C\c1ccccc1)/C=N/N1CCN(c2ccccn2)CC1,x,14.6,x
CC1CCN(C(=O)Cn2cc3c(n2)CCCC3)CC1,2.5,-12.9,x
Cn1c(/C=N/n2cnnc2)nc2ccccc21,-15.3,44.5*,+
CCOC(=O)CSc1nc2ccccc2c(=O)n1CC1CCC(C(=O)NCc2ccco2)CC1 (centres undefined),39.8,-0.2,x
CN1CCCC1CCNc1ccc2sc3ccccc3c(=O)c2c1 (centres undefined),x,-10.9,x
CC(NC(=O)c1ccccc1)C(c1cccs1)N1CCOCC1 (centres undefined),x,-11.6,x
NC(=O)c1ncc(C(F)(F)F)cc1Oc1ccc(C(F)(F)F)cc1,x,-6.5,x
CN(C(=O)C1CCCO1)c1nnc(-c2ccccn2)s1 (centres undefined),7.5,162.3*,+
COC(=O)c1ccccc1NC(=O)CN1CCN(C23CC4CC(CC(C4)C2)C3)CC1,-7.0,11.8,x
O=C(c1ccc(F)cc1)N1CCN(c2cc(N3CCCCC3)c(F)cc2[N+](=O)[O-])CC1,x,9.0,x
COc1ccccc1Oc1c(C)oc2c(CN3CCN(CCO)CC3)c(O)ccc2c1=O,-1.9,x,x
Cc1ccc(N2C(=O)C3C(C2=O)C2C=CC3C23CC3)cc1 (centres undefined),1.2,-1.1,x
COc1ccc2[nH]cc(CCN(C)C)c2c1,-1.4,-11.1,x
Clc1ccc(OCc2nnc(-c3ccccc3Br)o2)c(Cl)c1,-25.0,13.9,x
CN(C)Cc1c(O)c(Cl)cc2c3c(c(=O)oc12)CCCC3,x,139.5*,+
N/N=c1\sc2ccccc2n1-c1ccccc1,x,-8.3,x
CCC(=O)Oc1ccc(-c2cnc3ccccc3n2)cc1,x,-14.7,x
CCC(=O)Nc1c(OC(=O)CC)ccc2c(C)cc(=O)oc12,-9.0,+,+
COC(=O)C[C@H]1c2cc(F)ccc2S(=O)(=O)N1c1ccc(N(C)C)cc1,x,1.2,x
CC(C)(C)NC(=O)c1cccc(NC(=O)c2cccc(O)c2)c1,x,2.7,x
Nc1ccc(-c2n[nH]c(=O)c3ccccc23)cc1N,-4.0,7.5,x
O=C(/C(=C/c1ccccc1)c1ccccc1)N1CCCCC1,x,-12.2,x
Cc1nnc(SCC(=O)Nc2sc3c(c2C(N)=O)CCCC3)[nH]c1=O,x,57.8,x
CCn1c(/C=N/n2cnnc2)nc2ccccc21,-3.6,73.2*,+
SMILES,HIV RNase H inh,RmlCD inh mix,RmlCD fluor art
COc1ccc(/C=N/NC(=O)CCc2c(C)n[nH]c2C)cc1O,x,11.9,x
COc1ccccc1CN(Cc1ccco1)S(=O)(=O)c1ccc(-n2cnnn2)c(OC)c1,6.5,-11.3,x
CN(CCO)c1nc(N)c2c(N)nc3c(c2c1C#N)CC(=O)N3C1CCCC1,x,30.2*,+
CC(C)(C)OC(=O)N1CCN(c2ccc(NC(=O)c3cc4ccccc4oc3=O)cc2)CC1,-2.8,x,x
CCN(CC)Cc1c(O)ccc2c(C)c(CC(=O)OC)c(=O)oc12,-1.2,109.7*,+
N#Cc1nc(-c2cccs2)oc1NCCCN1CCOCC1,-8.3,66.7*,+
c1ccc(-c2nnc3sc(-c4ccncc4)nn23)cc1,26.8,-7.0,x
CCCN(CCC)S(=O)(=O)c1ccc(C(=O)N2CCCc3ccccc32)cc1,x,-41.3,x
CN(C(=O)C1CCOC1)c1nnc(-c2ccccn2)s1 (centres undefined),47.5,27.5,x
COCC(=O)N(C)c1nnc(-c2ccccn2)s1,17.6,110.6*,+
CCOC(=O)c1sc(Nc2nc3c(OC)cccc3s2)nc1C,12.9,79.1*,+
COc1ccc(-n2c(Cc3cccn3C)nnc2SCC(=O)NCCc2ccccc2)cc1,-14.1,9.9,x
COc1ccc(OC)c(NC(=O)CN2C(=O)c3ccccc3S2(=O)=O)c1,-12.6,5.6,x
COc1ccc(C2OC34CCCCC3C(C#N)(C#N)C2(C#N)C(=N)O4)cc1 (centres undefined),x,64.2*,+
CCc1cc2c(SCC(=O)c3ccc(Cl)s3)ncnc2s1,x,-1.9,x
Cc1nc2c(c(=O)n1CCC1=CCCCC1)c1nc3ccccc3nc1n2/N=C/c1ccccc1,x,-5.0,+
O=C(O)c1nn(-c2ccccc2)ccc1=O,x,4.2,x
CC(C)C[C@H](NC(=O)c1nc[nH]c1C(=O)N1CCN(c2ccccc2)CC1)C(=O)OCc1ccccc1,x,2.5,x
O=C(Nn1c(=S)[nH]c2ccccc2c1=O)c1ccncc1,2.0,7.8,x
COC(=O)C1=CN(CC2CCCO2)C=C(C(=O)OC)C1c1cc(OC)c(OC)c(OC)c1 (centres undefined),-0.7,17.1,x
Cc1cc(=O)n2ccccc2c1C#N,x,104.1*,+
CC(Oc1ccc2oc(-c3ccccc3)c(C(=O)O)c2c1)C(=O)O (centres undefined),-2.5,58.0*,+
O=c1c2ccccc2nc(SCc2nc(-c3ccccc3)no2)n1-c1ccc(F)cc1,-3.7,9.5,x
O=C1c2ccccc2C(=O)N1CCc1nc2ccccc2c(=O)n1CCCn1ccnc1,-17.9,-11.8,x
Cc1ccc(CN2CC(C(=O)O)CC2=O)cc1 (centres undefined),x,8.3,x
SMILES,HIV RNase H inh,RmlCD inh mix,RmlCD fluor art
NNC(=O)CNC(c1ccccc1)c1cc(Br)ccc1NC(=O)c1ccccc1Br (centres undefined),x,3.0,x
Cc1ccc(-n2c(C)cc(/C=c3/sc4nc5ccccc5n4c3=O)c2C)cc1,x,10.2,x
CC1=C[C@H]2OC(=O)[C@@H](C)[C@H]2C[C@@H]2[C@H]1C[C@@H](O)[C@@]2(C)O,x,15.9,x
CCCCCc1ccc(CC(=O)O)cc1,-8.3,x,x
Nc1c(S(=O)(=O)c2cccs2)c2nc3ccccc3nc2n1CC1CCCO1 (centres undefined),-6.2,52.8*,+
Cc1oc2c(CN3CCOCC3)c(O)ccc2c(=O)c1-c1ccccc1,0.8,38.6*,+
CN1CCN(CCCNC(=O)c2ccc3c(c2)N(Cc2ccccc2)CCS3)CC1,-3.5,37.5*,+
CSc1ccc(-c2c(C#N)c(N)nc3c2CCCC3)cc1,3.3,33.4*,+
C=CCn1c(=N)c(C(=O)NCCCOC)cc2c(=O)n3ccccc3nc21,-10.2,66.0*,+
CC1CN(c2oc(-c3cccs3)nc2C#N)CC(C)O1 (centres undefined),-6.4,74.6*,+
COCCCn1c(SCC(=O)NCc2ccccc2)nc2ccccc2c1=O,x,-4.9,x
Cc1cc(C)nc(N2CCC(C(=O)Nc3nnc(C)s3)CC2)n1,4.4,9.1,x
N#Cc1c(N)n(CCNC(=O)c2cccs2)c2nc3ccccc3nc12,-10.7,37.4*,+
CCn1c(-c2ccccc2Cl)nn(CC(=O)Nc2ccccc2C)c1=S,x,-6.8,x
COCCCNC(=O)c1cc2c(=O)n3cccc(C)c3nc2n(C(C)C)c1=N,-21.1,63.8*,+
O=S(=O)(c1ccccc1)c1nc(-c2cccs2)oc1NCC1CCCO1 (centres undefined),-39.0,-16.2,x
COc1ccc(-c2nc(-c3ccc(NC(=O)c4ccc(Br)o4)cc3)no2)cc1OC,-4.6,7.2,x
COC(=O)c1ccc(N2C(=O)CC(NCc3ccccc3)C2=O)cc1 (centres undefined),-7.3,-12.4,x
